# Screening results deposited in PubChem BioAssay by National Center for Advancing Translational Sciences (NCATS).
# HT1080 IDH1KD tx = qHTS for induction of synthetic lethality in tumor cells producing 2HG: qHTS for the HT-1080-IDH1KD cell line; HT-1080 IDH1 knockdown viability, ATP luminescence, 48 h; Potency, µM (titrated, usually from 46.1 µM), actives largely listed as cytotoxic; actives 2% (n = 360,000); AID 686971, 2013
#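 In this qHTS, HT-1080 cells depleted of IDH1 are exposed for 48 h at 37 °C to compound titrations. Toxicity is scored from CellTiter-Glo luminescence, with DMSO as full viability and medium alone as none.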
# TDP1 cell noCPT = qHTS for Inhibitors of human tyrosyl-DNA phosphodiesterase 1 (TDP1): qHTS in cells in absence of CPT; AID 686978, 2013; actives 15% (n = 420,000); Potency, µM (titrated, usually from 46.2 µM), usual class: inhibitors; DT40 Tdp1-/- hTDP1 cells, no CPT, ATP luminescence, 48 h; also: nearly all actives have a fitted effect of over 55% in size
#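 Growth of hTDP1-complemented DT40 Tdp1-knockout cells is measured by ATP luminescence after at least 48 hr compound exposure at 37 °C, with DMSO substituting for the 20 nM CPT used in the parallel screen.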
# DT40 TDP1 CPT = qHTS for Inhibitors of human tyrosyl-DNA phosphodiesterase 1 (TDP1): qHTS in cells in presence of CPT; chicken DT40 Tdp1-/-;hTDP1 cells + 20 nM CPT, ATP luminescence, 48 h; Potency, µM (top dose mostly 46.2 µM), usual class: inhibitors; actives 12% (n = 420,000); AID 686979, 2013; also: nearly all actives have a fitted effect of over 55% in size
#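 Cell growth measured by CellTiter-Glo luminescence after a minimum 48 h, 37 C compound exposure with 20 nM CPT in Tdp1-knockout DT40 cells stably expressing hTDP1, seeded 400/well; qHTS titration format.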
# IL-1B inflam inh = qHTS for Inhibitors of Inflammasome Signaling: IL-1-beta AlphaLISA Primary Screen. THP-1 LPS/ATP IL-1B secretion, AlphaLISA, 16 h; stronger effect = lower value. activity change, % at 57.5 µM. actives 4.7% (n = 360,000). AID 743279, 2014; in the data active = activity change below about -50%; inconclusive = mostly about -30% to -49%
#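 Secreted IL-1B measured by AlphaLISA bead assay after 16 h compound exposure of THP-1 cells; compounds (final up to 57.5 uM) added 1 h before LPS (250 ng/mL) and ATP (1.25 mM) stimulation; lower signal means less secretion.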
# HT1080-NT tox = qHTS for induction of synthetic lethality in tumor cells producing 2HG: qHTS for the HT-1080-NT fibrosarcoma cell line | HT-1080-NT fibrosarcoma viability, CellTiter-Glo ATP luminescence, 48 h | Potency, µM (titrated, usually from 46.1 µM), usual class: cytotoxic | actives 1.6% (n = 360,000);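 also: NT is the 2HG producing partner of a matched IDH1 knockdown line; nearly all actives have a fitted effect of over 55% in size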
#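 Compounds were tested in concentration-response format on HT-1080-NT cells for 48 hours at 37 degrees C. Cell viability came from CellTiter-Glo luminescence; curves were classified by r2, response magnitude and activity.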
# Numbers stand for hits; - = inactive; ? = inconclusive; . = no result given; [ ] = another dose, or the depositor's remark. Compounds with a hit are over-represented: about 19% of the library has one in this group of screens. Unless noted, calls follow the shape of the dose curve; as a rule, active = well fitted curve in the direction sought with a large enough effect; inconclusive = small, poorly fitted or top-dose-only effect, or another doubt; inactive = no such curve, though single readings can be large; an effect the other way counts as inactive or inconclusive.
SMILES,HT1080 IDH1KD tx,TDP1 cell noCPT,DT40 TDP1 CPT,IL-1B inflam inh,HT1080-NT tox
CC1(C(=O)NS(=O)(=O)c2ccccc2C(F)(F)F)CCN1C(=O)CCc1ccccc1 (stereo not given),-,-,-,-54.0,-
C=CCNc1nc2cc(-c3cccc(Cl)c3)sc2c(=O)n1C,?,16µM,13µM,-,?
O=C(c1ccc2c(c1)OCO2)N(c1ccc(Br)cc1)C1C=CS(=O)(=O)C1 (stereo not given),-,-,-,-,-
O=C(Nc1ccc(Oc2ccccc2)nc1)C1CCN(Cc2cccc(F)c2)CC1,-,?,-,-,-
CCCCNC(=S)N(C)/N=C/c1c(C)[nH]c2ccccc12,-,-,-,-,-
CC(C)CCN1CCN(CC#Cc2ccccc2)CC1CCO (stereo not given),-,?,-,-,-
CCOc1ccc(C2=Nn3c(nnc3-c3ccccc3OC)SC2)cc1,0.01µM,0.18µM,0.21µM,-,0.21µM
OC/C=C/c1ccc(O)c(O)c1,.,-,-,.,.
O=C(CC(=O)Nc1cccc(Cl)c1)N/N=C\c1ccccc1,-,0.291µM,?,-,-
Clc1nc(Nc2ccccc2)nc(Nc2ccccc2)n1,-,-,-,-100,-
Cc1cnc(CNc2ncnc3ccc(-c4ccccc4CN(C)C)cc23)cn1,.,?,-,.,.
Cc1ccc(S(=O)(=O)Nc2ccc3c(c2)nc(CCN2CCCC2)n3C)cc1,?,?,?,-76.0,-
CCCCNc1nc(NCc2ccccc2)nc2ccccc12,16.4µM,8.2µM,20.6µM,-110.3,?
COC(=O)CCC(=O)Nc1ccc2oc3c(c2c1)CCCC3,-,-,-,-,-
O=C(NCCN1CCN(c2ccccc2F)CC1)c1cccn2c(=O)c3ccccc3nc12,-,16µM,?,-,-
COc1cc2c(cc1OC)CN(C1CCC(C(C)(C)C)CC1)CC2 (stereo not given),-,21µM,?,.,-
O=C1CCc2ccccc2N1Cc1ccccc1,-,-,-,-,-
CN(c1ccccc1)S(=O)(=O)c1cccc(NC(=O)Cn2cnc3c2c(=O)n(C)c(=O)n3C)c1,-,16µM,23µM,-,-
O=C(CSc1nnc(CNc2ccc(F)cc2)n1CC1CCCO1)N1CCOCC1 (stereo not given),-,-,-,-,-
Cc1ccc(C)c(N(C(=O)Cc2cccs2)C(C(=O)NC2CCCC2)c2ccc(C)o2)c1 (stereo not given),-,13µM,23.1µM,-,-
CC(=O)c1cccc(NC(=S)NCCC2=CCCCC2)c1,?,15µM,16µM,-,-
OC(c1ccc(F)c(F)c1)c1ncc(-c2cccc(C(F)(F)F)c2)[nH]1 (stereo not given),?,16µM,?,-,?
S=c1ccss1,.,?,-,.,.
COc1ccc(CC(=O)NCC(C)(C)N2CCOCC2)cc1,-,-,-,-,-
Cc1ccc2c(=O)cc(C(=O)Nc3sc4c(c3C(=O)NCc3ccccc3)CCCC4)oc2c1C,.,-,-,.,.
SMILES,HT1080 IDH1KD tx,TDP1 cell noCPT,DT40 TDP1 CPT,IL-1B inflam inh,HT1080-NT tox
COc1cccc(C2CC3(CC(C)(C)NC(=S)N3)Oc3cc(O)ccc32)c1 (stereo not given),-,9.2µM,11.6µM,-,-
CC(CN1CCCC1)OC(=O)c1ccc(Cl)cc1 (stereo not given),-,-,-,-,-
CCc1c(C)c(C#N)c2nc3ccccc3n2c1NC,-,-,-,-,-
CC1CCN(C(=O)c2cc3ccccc3o2)CC1,-,-,-,-,-
Cc1ccc(C(=O)Nc2cccc3cccnc23)cc1C,-,?,?,-,-
C/C=C/c1ccc(OCC(O)CNCC(c2ccc(OC)cc2)N(C)C)c(OC)c1 (stereo not given),?,?,?,-57,-
COc1cccc(C2=CC(c3cc(OC)ccc3OC)n3nnnc3N2)c1 (stereo not given),?,6.51µM,7.31µM,-76.6,?
CS(=O)(=O)Nc1cccc(-c2nc(Nc3ccccc3)c3ccccc3n2)c1,.,4.6µM,9.2µM,.,.
COc1cccc2sc(/N=C/N(C)C)nc12,-,-,-,-,-
CCc1nn2c(=O)cc(COC(=O)c3ccc(NC(=O)COc4ccc(C)cc4)cc3)nc2s1,.,16µM,?,.,.
O=C(O)c1ccc(NC(=O)c2ccccc2NC(=O)c2cccc(Br)c2)cc1,-,-,?,-,-
CCN(CC)S(=O)(=O)c1ccc(C(=O)Nc2ccc3c(c2)OCCO3)cc1,-,-,-,-,-
COc1ccc(N(Cc2cc3ccccc3[nH]c2=O)S(=O)(=O)c2ccccc2)cc1,?,18µM,?,-,?
O=C(Nc1ccc(Oc2ccccc2)nc1)C1CCCCN1Cc1ccco1 (stereo not given),?,4.11µM,4.11µM,-,?
CC(=O)Nc1cc(-c2ccc(C(=O)N3CCOCC3)cc2)cn2c(-c3ccccc3)cnc12,-,?,?,-,-
C(=N\Nc1nc2ccccc2[nH]1)/c1ccc2ncccc2c1,0.73µM,0.82µM,?,-,0.65µM
CCc1ccc(CNC(=O)c2sc3ncccc3c2-n2c(C)ccc2C)cc1,.,21µM,15µM,.,.
COc1ccc(CCN(C)Cc2cc(-c3cncnc3)ccc2O)cc1OC,.,-,-[9.04 µM],.,.
COc1cccc(N2CCN(C(=O)C3CCN(S(=O)(=O)c4cn(C)cn4)CC3)CC2)c1,.,-,-,.,.
OCCN(Cc1cccnc1)Cc1ccccn1,-,?,?,-,-
Cc1cnc(CNc2nc(-c3cccc(NS(C)(=O)=O)c3)nc3ccccc23)cn1,.,-,-,.,.
CCCN1C(=O)C(O)(c2c(C)[nH]c3ccccc23)c2ccccc21 (stereo not given),-,5.2µM,5.2µM,-,-
CCn1c(=O)c2c(cnn2C)c2ccccc21,-,?,7.31µM,-,-
Cc1cc(N2CCCCC2)nc2ccc(NC(=O)CCC(=O)N3CCN(c4ccccc4)CC3)cc12,.,20.6µM,?,.,.
Cc1ccc(S(=O)(=O)Nc2cc3c(cc2NCc2ccccc2)n(C)c(=O)n3C)cc1,.,16µM,9.2µM,.,.
